The record followed here is PubChem BioAssay (NCATS).

Assay [1] is described as follows: qHTS profiling of the MIPE4 collection as inhibitors of Plasmodium falciparum (HB3) proliferation (AID 743347; call rule not given here;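 further: plate controls were DMSO vehicle wells for no effect and artemisinin wells for full effect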). The note with it: P. falciparum HB3 in erythrocytes, SYBR Green DNA, 72 h; at 28.5 µM (top of the series) unless noted. A digest of the protocol:
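Erythrocytes infected with P. falciparum (0.3% parasitemia, 2.5% hematocrit) incubated with compounds 72 h at 37 C, 5% CO2. Lysis with saponin/Triton buffer containing SYBR Green I, overnight at room temperature in the dark; DNA fluorescence (485/535 nm) normalised to 0.29 uM artemisinin and DMSO.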
In general terms: qHTS replaces the single test concentration by a dilution series.

The nature of assay [2]: High-throughput drug toxicity screening in the BPDCN cell line Gen2.2 (AID 1224824; call rule not given here;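 further: cells exposed to compounds for 48 h before reading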). The note with it: Gen2.2 BPDCN cells; at 45.8 µM (top of the series) unless noted. A digest of the protocol: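 Gen2.2, 500 cells/well, phenol red-free RPMI/10% FBS/Pen-Strep; 48 h cpd, 37 °C/5% CO2; CTG lum, 15 min RT. Norm: DMSO = 100%, bortezomib 9.2 uM final = 0%.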
The nature of assay [3]: High-throughput drug toxicity screening in the BPDCN cell line Cal-1 (AID 1224825; call rule not given here). The note with it: Cal-1 BPDCN cell viability, qHTS; at 45.8 µM (top of the series) unless noted. A digest of the protocol: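 Exponentially growing Cal-1 cells, 500 per well in phenol red-free RPMI with 10% FBS, were exposed to compounds for 48 h at 37 °C, 5% CO2. Viability was read by CellTiter-Glo luminescence and normalised to DMSO (100%) and 9.2 uM bortezomib (0%).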

Assay [4] can be described thus: qHTS assay for measurement of the activity of small molecule inhibitors on Zika virus induced Caspase-3 activity in human iPSC derived neural progenitor cells (hNPCs) (AID 1224857). Further: % of control where 0% means no effect; nearly all actives have a fitted effect of over 65% in size. A digest of the protocol: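 Human iPSC-derived neural progenitor cells pretreated 1 hr with compounds, then infected with Zika virus (2 FFU/cell) for 6 hours at 37 C. Caspase-3/7 measured by Caspase-Glo luminescence; % inhibition calculated from induction scaled to uninfected (0%) and infected (100%) wells.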

Assay [5] can be described thus: qHTS assay for measurement of the activity of small molecule inhibitors on Zika virus induced Caspase-3 activity in human astrocytoma cells (AID 1224859).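 Further: plate controls were ZIKV-infected untreated cells for no effect and uninfected cells for full effect.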 A digest of the protocol: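 SNB-19 astrocytoma cells, 250/well, pretreated 1 h with compounds, then Zika virus at 2 FFU/cell for 6 h at 37 C; Caspase-Glo 3/7 luminescence after 30 min; percent inhibition normalised to uninfected and infected controls.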

Assay [6] can be described thus: qHTS Screen of the MIPE 4.0 Collection Against Ewings Sarcoma (RDES) (AID 1259252). Further: nearly all actives have a fitted effect of over 35% in size. Further: potency means the concentration at half of the fitted maximal effect. A digest of the protocol: (§1)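 Here, cells in 5% FBS RPMI were exposed for two days (48 h) to compound dilutions added four hours after plating. ATP-based CellTiter-Glo luminescence measured viability, normalized to vehicle and no-cell blanks.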
A short description of assay [7]: qHTS Screen of the MIPE 4.0 Collection Against Ewings Sarcoma (EW8) (AID 1259255).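 Further: 100% = DMSO-treated cells and 0% = medium-only wells without cells; nearly all actives have a fitted effect of over 35% in size.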 The method in brief: as §1
The nature of assay [8]: P-glycoprotein substrates identified in KB-8-5-11 adenocarcinoma cell line, qHTS therapeutic library screen (AID 1346987). Further: nearly all actives have a fitted effect of over 65% in size. Further: potency means the concentration at half of the fitted maximal effect. The note with it: outcome: dose series up to 44.5 µM unless noted. A digest of the protocol:
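KB-8-5-11, a colchicine-selected P-gp-overexpressing KB-3-1 subline, was grown without colchicine for the assay. Cells were seeded at 500 cells/well, dosed in concentration-response and incubated 72 h at 37 degree C, 5% CO2. Viability was read by CellTiter-Glo luminescence.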

Assay [9] can be described thus: Natriuretic polypeptide receptor (hNpr1) antagonism - Pilot counterscreen GloSensor control cell line (AID 1347045; calls by dose curve; further: on the % scale 0 is the no-effect control and ±100 the full control effect). A digest of the protocol: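 HEK293 cGMP GloSensor cells preloaded 2 h with 2% GloSensor reagent, then compound 30 min before baseline luminescence read. Stimulated with 50 uM sodium nitroprusside, 20 min at room temperature, then read again; counterscreen for Npr1 antagonism.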

Assay [10] is described as follows: qHTS Screen of the MIPE 4.0 Collection Against Ewings Sarcoma (TC71) (AID 1259253). Further: nearly all actives have a fitted effect of over 40% in size. Further: potency means the concentration at half of the fitted maximal effect. The method in brief:
as §1

Assay [11] in a line: qHTS Screen of the MIPE 4.0 Collection Against Ewings Sarcoma (TC32) (AID 1259256). Further: nearly all actives have a fitted effect of over 45% in size. Further: potency means the concentration at half of the fitted maximal effect. A digest of the protocol:
as §1

The nature of assay [12]: qHTS assay to identify small molecule inhibitors of chordoma cells - UCH-1 (AID 1259355). Further: on the % scale 0 is the no-effect control and ±100 the full control effect; nearly all actives have a fitted effect of over 55% in size. The method in brief:
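Luminescent ATP read-out (CellTiter-Glo, 30min at room temperature) measured viability of UCH-1 cells exposed for 48hr to test drugs at 15 concentrations, co-dosed with a five-agent combination of auranofin, camptothecin, doxorubicin, rubitecan and topotecan.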

A short description of assay [13]: qHTS assay to identify small molecule inhibitors of chordoma cells - UCH-2 (AID 1259356). Further: on the % scale 0 is the no-effect control and ±100 the full control effect.

Values joined by “and” are separate entries in the source; they are usually repeats but may differ in a detail not shown here. Equal entries are not always repeated. Results filed as inconclusive are left out. More than one record can exist for a structure, and the calls need not agree. Active and inactive are the calls of the source. Unless noted, the call rests on the fitted dose curve; in most records, active means well fitted curve in the direction sought with a large enough effect; inconclusive means small, poorly fitted or top-dose-only effect, or another doubt; inactive means no such curve, though single readings can be large; an effect the other way counts as inactive or inconclusive.

On to `COc1ccc2c(c1)c(CC(=O)O)c(C)n2C(=O)c1ccc(Cl)cc1`, for which, in [1], the growth, % of control amounted to 83.6%. Also, the cell viability, % of control (lower = more cytotoxic) in [2] was found to be 127%. In addition, in [3], the viability (% of control) came to 104%. Further, the Potency result in [4], in assay [5], in assay [7], in assay [8] and in assay [9] was “inactive” each time. Also, in assay [6], the Potency was 14.8 µM (active).
In the case of `O=C(CCCN1CCC(O)(c2ccc(Cl)cc2)CC1)c1ccc(F)cc1`, the cell viability, % of control (lower = more cytotoxic) in assay [2] was 58.3%. Moreover, in assay [3], the viability (% of control) stood at 48.3%. The Potency result in assay [4], in assay [5], in assay [12] and in assay [9] was “inactive” throughout. For the same compound, the Potency in [10] was 18.7 µM (active); in [11] it was 20.9 µM (active); in [8] it was 18.4 µM (active).
With `Cc1cc(C(C)(C)C)cc(C)c1CC1=NCCN1`, the cell viability, % of control (lower = more cytotoxic) in [2] came to 20.6%. In assay [3], the viability (% of control) was determined as 12.2%. The Potency result in assay [4], in [5], in assay [6], in [10], in assay [7] and in [11] was “inactive” each time. Besides, the Potency result in assay [8] and in [9] was “inactive” in each case. The compound was called inactive in assay [13].
`CC12CC3CC(C)(C1)CC(N)(C3)C2`: in assay [1], the growth, % of control amounted to 512%. Besides, the cell viability, % of control (lower = more cytotoxic) in assay [2] was determined as 26.5%. Further, the viability (% of control) in [3] worked out at 17.7%. Further, the Potency result in assay [4], in [5], in assay [6], in [10], in assay [7] and in assay [11] was “inactive” each time. For the same compound, in assay [9], the Potency result was “inactive”. Further, in [13], the outcome was inactive.
As to `Cn1c(=O)c2[nH]cnc2n(C)c1=O`, in assay [2], the cell viability, % of control (lower = more cytotoxic) was 123%. The viability (% of control) in [3] is 96.4%. Moreover, the Potency result in [4], in assay [5], in assay [10], in assay [12], in assay [8] and in assay [9] was “inactive” throughout. The result in assay [13] was inactive.
Consider `COc1cc2nc(N3CCN(C(=O)C4COc5ccccc5O4)CC3)nc(N)c2cc1OC` (centres undefined), for which the growth, % of control in assay [1] is 2.34%. In [2], the cell viability, % of control (lower = more cytotoxic) was 14.1%. Besides, the viability (% of control) in [3] turned out to be 8.05%. The Potency result in assay [4], in assay [5], in [6], in assay [12] and in assay [8] was “inactive” each time. Further, the Potency in assay [10] was 16.6 µM (active). Also, the result in assay [13] was inactive.
In turn, `Cc1ccc(C(=O)Nc2ccc(S(=O)(=O)O)c3cc(S(=O)(=O)O)cc(S(=O)(=O)O)c23)cc1NC(=O)c1cccc(NC(=O)Nc2cccc(C(=O)Nc3cc(C(=O)Nc4ccc(S(=O)(=O)O)c5cc(S(=O)(=O)O)cc(S(=O)(=O)O)c45)ccc3C)c2)c1` registered a growth, % of control in assay [1] of 66.1%. The cell viability, % of control (lower = more cytotoxic) in assay [2] is 58.9%. In addition, the viability (% of control) in [3] stood at 102%. For the same compound, the Potency entry in assay [4], in assay [5], in [10], in assay [12], in [8] and in [9] was “inactive” in each case. The call in [13] was inactive.
`CC(C)NCC(O)COc1ccc(CCOCC2CC2)cc1` (centres undefined): the growth, % of control in assay [1] stood at 57.9%. Also, in assay [2], the cell viability, % of control (lower = more cytotoxic) stood at 88.1%. Moreover, in assay [3], the viability (% of control) turned out to be 97%. Besides, the Potency result in [4], in [5], in assay [6], in assay [10], in [11] and in assay [12] was “inactive” in each case. Besides, the Potency result in assay [9] was “inactive”.
In [1], `Cn1cnc2c1c(=O)[nH]c(=O)n2C` registered a growth, % of control of 9%. Also, the cell viability, % of control (lower = more cytotoxic) in assay [2] turned out to be 12.2%. Moreover, the viability (% of control) in assay [3] came out at 13.2%. The Potency result in assay [4], in assay [5], in assay [12] and in assay [9] was “inactive” in each case. Moreover, the Potency was 23.5 µM (active) in assay [10]; 23.5 µM (active) in [11]; “inactive and 16.6 µM (active)” in assay [8].
